Measured values as given in the supplement of paper PMC10849652.
Targets with a hit are over-represented here; the source holds about 7,900 in all. About 0.6% of all pairs of compound and target were hits. A number with no mark means an inactive call.

Assays:
Assay in all cases: log2 fold change, soluble protein after heating vs DMSO (PISA); higher = thermal stabilisation; K562 cells, 10 uM, 30 min; active = over 0.2 and 3.5 SD of the protein, either way, in both replicates (recomputed)
saracatinib = compound: CN1CCN(CCOc2cc(OC3CCOCC3)c3c(Nc4c(Cl)ccc5c4OCO5)ncnc3c2)CC1 [saracatinib]
In short: (§1)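 Soluble protein was defined as the supernatant after 21,000xg for 90 min. It came from K562 cells at 2×10^6 cells/mL given 10 μM compound for 30 min, heated in aliquots for 3 min across 48°C-58°C, pooled, and extracted in PBS with 0.5% NP-40 at 4°C, and was quantified by TMTpro 16plex LC-MS/MS with equalised channel sums. Thermal stability against control samples, from duplicates, is reported as log2 fold change.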

sotrastaurin = compound: CN1CCN(c2nc(C3=C(c4c[nH]c5ccccc45)C(=O)NC3=O)c3ccccc3n2)CC1 [sotrastaurin]
In short: as §1

alvocidib = compound: CN1CC[C@H](c2c(O)cc(O)c3c(=O)cc(-c4ccccc4Cl)oc23)[C@H](O)C1 [alvocidib]
In short: as §1

Tubastatin A = compound: CN1CCc2c(c3ccccc3n2Cc2ccc(C(=O)NO)cc2)C1 [Tubastatin A]
In short: as §1

[1] = compound: CNC(=O)C1=CC=CC=C1NC2=NC(=NC=C2Cl)NC3=C(C=C(C=C3)N4CCOCC4)OC
In short: as §1

defactinib = compound: CNC(=O)c1ccc(Nc2ncc(C(F)(F)F)c(NCc3nccnc3N(C)S(C)(=O)=O)n2)cc1 [defactinib]
In short: as §1

rucaparib = compound: CNCc1ccc(-c2[nH]c3cc(F)cc4c3c2CCNC4=O)cc1 [rucaparib]
In short: as §1

[2] = compound: CNc1nc(-c2ccc3c(N)n[nH]c3c2)cc(N2C[C@@H](C(=O)NC3CCCCC3)CC[C@H]2C)n1
In short: as §1

encorafenib = compound: COC(=O)N[C@@H](C)CNc1nccc(-c2cn(C(C)C)nc2-c2cc(Cl)cc(NS(C)(=O)=O)c2F)n1 [encorafenib]
In short: as §1

[3] = compound: COC(=O)[C@H](CCSC)NC(=O)C1=C(C=C(C=C1)NC[C@H](CS)N)C2=CC=CC=C2
In short: as §1

[4] = compound: COC1=CC=C(C=C1)CN2C=CC3=C2C=C(C=C3)C(=O)NO
In short: as §1

filanesib = compound: CON(C)C(=O)N1N=C(c2cc(F)ccc2F)S[C@@]1(CCCN)c1ccccc1 [filanesib]
In short: as §1

zotarolimus = compound: CO[C@H]1C[C@@H]2CC[C@@H](C)[C@@](O)(O2)C(=O)C(=O)N2CCCC[C@H]2C(=O)O[C@H]([C@H](C)C[C@@H]2CC[C@H](n3cnnn3)[C@H](OC)C2)CC(=O)[C@H](C)/C=C(\C)[C@@H](O)[C@@H](OC)C(=O)[C@H](C)C[C@H](C)/C=C/C=C/C=C/1C [zotarolimus]
In short: as §1

idasanutlin = compound: COc1cc(C(=O)O)ccc1NC(=O)[C@@H]1N[C@@H](CC(C)(C)C)[C@](C#N)(c2ccc(Cl)cc2F)[C@H]1c1cccc(Cl)c1F [idasanutlin]
In short: as §1

alisertib = compound: COc1cc(Nc2ncc3c(n2)-c2ccc(Cl)cc2C(c2c(F)cccc2OC)=NC3)ccc1C(=O)O [alisertib]
In short: as §1

[5] = compound: COc1cc2nc(-c3cc(F)ccc3O)nc(N[C@@H]3CNC[C@H]3C(C)(C)O)c2cc1OC
In short: as §1

gefitinib = compound: COc1cc2ncnc(Nc3ccc(F)c(Cl)c3)c2cc1OCCCN1CCOCC1 [gefitinib]
In short: as §1

[6] = compound: COc1cccc2cc(-c3nc([C@H]4CC[C@H](C(=O)O)CC4)n4ncnc(N)c34)[nH]c12
In short: as §1

lapatinib = compound: CS(=O)(=O)CCNCc1ccc(-c2ccc3ncnc(Nc4ccc(OCc5cccc(F)c5)c(Cl)c4)c3c2)o1 [lapatinib]
In short: as §1

pictilisib = compound: CS(=O)(=O)N1CCN(Cc2cc3nc(-c4cccc5[nH]ncc45)nc(N4CCOCC4)c3s2)CC1 [pictilisib]
In short: as §1

Sequence of UniProt Q969G3 (Q969G3 whole entry, looked up): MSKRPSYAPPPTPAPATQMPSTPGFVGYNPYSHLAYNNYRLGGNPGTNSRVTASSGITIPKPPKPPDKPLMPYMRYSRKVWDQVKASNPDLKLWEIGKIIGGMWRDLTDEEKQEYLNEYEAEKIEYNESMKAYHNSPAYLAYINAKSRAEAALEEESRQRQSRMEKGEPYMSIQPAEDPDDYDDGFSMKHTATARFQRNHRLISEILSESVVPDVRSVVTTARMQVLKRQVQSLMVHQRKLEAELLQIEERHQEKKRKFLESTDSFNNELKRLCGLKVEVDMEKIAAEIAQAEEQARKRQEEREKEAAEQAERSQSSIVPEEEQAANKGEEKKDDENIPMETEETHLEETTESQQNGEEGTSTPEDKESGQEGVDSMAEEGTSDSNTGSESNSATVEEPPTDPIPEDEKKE
Sequence of UniProt Q9P016 (Q9P016 whole entry, looked up): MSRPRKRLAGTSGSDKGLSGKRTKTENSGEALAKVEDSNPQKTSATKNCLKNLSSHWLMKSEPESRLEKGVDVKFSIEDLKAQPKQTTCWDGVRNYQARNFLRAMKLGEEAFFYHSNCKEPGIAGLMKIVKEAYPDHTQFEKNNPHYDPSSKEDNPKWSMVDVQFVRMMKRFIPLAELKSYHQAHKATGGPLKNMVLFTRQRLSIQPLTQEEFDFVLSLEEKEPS
Sequence of UniProt Q92581 (Q92581 whole entry, looked up): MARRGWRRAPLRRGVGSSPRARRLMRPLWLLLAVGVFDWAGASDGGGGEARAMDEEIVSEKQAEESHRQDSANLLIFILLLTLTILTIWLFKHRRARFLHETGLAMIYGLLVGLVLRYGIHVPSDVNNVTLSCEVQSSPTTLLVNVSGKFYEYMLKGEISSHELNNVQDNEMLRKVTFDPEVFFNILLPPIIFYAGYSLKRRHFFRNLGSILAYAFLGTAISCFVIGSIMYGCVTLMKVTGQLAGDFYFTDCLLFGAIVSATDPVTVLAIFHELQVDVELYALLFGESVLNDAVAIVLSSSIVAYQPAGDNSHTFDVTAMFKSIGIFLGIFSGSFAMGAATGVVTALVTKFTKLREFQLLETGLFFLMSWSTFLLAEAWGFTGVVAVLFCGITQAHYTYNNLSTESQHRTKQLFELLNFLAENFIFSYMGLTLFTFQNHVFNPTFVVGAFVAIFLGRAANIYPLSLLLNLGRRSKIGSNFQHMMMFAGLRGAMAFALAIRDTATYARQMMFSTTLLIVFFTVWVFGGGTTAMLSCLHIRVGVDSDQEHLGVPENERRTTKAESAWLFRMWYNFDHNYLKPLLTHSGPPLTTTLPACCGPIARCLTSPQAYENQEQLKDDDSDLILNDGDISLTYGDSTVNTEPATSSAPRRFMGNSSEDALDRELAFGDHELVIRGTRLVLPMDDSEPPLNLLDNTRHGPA
Sequence of UniProt Q9Y5X1 (Q9Y5X1 whole entry, looked up): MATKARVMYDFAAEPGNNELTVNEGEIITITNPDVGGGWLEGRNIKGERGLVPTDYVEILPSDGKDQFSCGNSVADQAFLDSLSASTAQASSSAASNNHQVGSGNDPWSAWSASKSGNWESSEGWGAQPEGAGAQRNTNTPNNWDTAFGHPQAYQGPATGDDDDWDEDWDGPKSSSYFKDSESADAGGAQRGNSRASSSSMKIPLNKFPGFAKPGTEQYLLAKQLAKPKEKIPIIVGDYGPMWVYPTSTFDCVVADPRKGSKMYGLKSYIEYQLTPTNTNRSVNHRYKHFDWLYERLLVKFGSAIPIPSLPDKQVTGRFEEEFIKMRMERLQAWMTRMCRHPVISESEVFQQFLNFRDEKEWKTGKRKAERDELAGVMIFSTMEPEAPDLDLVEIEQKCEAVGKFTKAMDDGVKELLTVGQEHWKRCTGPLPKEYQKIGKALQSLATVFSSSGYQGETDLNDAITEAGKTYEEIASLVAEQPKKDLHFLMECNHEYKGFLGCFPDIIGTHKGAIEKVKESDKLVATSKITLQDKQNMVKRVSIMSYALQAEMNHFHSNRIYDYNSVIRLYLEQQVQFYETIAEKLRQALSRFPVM
Sequence of UniProt O95772 (O95772 whole entry, looked up): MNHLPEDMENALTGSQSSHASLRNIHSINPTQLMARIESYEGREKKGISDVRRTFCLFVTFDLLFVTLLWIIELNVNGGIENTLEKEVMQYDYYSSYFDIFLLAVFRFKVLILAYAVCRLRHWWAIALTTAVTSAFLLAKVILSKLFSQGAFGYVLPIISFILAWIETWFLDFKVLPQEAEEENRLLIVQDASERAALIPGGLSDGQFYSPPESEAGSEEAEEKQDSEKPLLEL
Sequence of UniProt Q00059 (Q00059 whole entry, looked up): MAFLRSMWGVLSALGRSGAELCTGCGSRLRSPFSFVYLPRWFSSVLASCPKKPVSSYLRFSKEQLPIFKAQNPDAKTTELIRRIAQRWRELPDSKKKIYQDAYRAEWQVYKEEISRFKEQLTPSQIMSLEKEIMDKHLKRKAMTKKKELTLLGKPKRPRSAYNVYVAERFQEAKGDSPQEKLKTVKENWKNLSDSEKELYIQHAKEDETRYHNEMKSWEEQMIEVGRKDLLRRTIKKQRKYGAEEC
Sequence of UniProt Q9BTW9 (Q9BTW9 whole entry, looked up): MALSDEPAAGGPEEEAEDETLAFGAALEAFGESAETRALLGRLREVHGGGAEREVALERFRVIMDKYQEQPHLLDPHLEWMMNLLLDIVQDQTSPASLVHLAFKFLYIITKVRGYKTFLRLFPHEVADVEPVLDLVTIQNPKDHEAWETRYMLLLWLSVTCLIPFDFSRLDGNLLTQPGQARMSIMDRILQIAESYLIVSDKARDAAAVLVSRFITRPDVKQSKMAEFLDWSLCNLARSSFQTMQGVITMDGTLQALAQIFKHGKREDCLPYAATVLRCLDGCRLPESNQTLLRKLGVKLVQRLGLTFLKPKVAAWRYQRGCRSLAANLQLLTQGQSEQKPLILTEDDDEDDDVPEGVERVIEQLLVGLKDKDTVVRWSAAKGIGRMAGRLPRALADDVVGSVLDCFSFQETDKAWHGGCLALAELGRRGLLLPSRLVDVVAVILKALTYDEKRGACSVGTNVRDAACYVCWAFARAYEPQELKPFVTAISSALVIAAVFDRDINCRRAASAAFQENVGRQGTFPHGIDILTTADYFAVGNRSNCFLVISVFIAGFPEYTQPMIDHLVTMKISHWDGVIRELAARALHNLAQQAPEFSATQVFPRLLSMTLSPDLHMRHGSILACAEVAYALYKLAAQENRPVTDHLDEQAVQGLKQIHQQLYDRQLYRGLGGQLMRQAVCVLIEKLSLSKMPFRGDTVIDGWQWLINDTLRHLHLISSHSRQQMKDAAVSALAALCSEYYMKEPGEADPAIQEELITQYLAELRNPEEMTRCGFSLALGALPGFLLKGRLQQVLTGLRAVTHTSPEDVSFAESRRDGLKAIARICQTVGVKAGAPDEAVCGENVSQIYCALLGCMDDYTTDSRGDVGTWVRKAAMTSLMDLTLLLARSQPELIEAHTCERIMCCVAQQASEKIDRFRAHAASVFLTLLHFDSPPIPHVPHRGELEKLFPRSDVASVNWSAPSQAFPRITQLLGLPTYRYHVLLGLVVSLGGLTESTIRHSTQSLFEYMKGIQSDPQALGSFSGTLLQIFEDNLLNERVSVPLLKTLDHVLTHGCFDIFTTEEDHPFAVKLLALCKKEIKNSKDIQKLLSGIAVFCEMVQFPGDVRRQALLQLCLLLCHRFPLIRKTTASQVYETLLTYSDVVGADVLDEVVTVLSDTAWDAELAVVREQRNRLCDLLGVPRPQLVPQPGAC
Sequence of UniProt Q9P2R7 (Q9P2R7 whole entry, looked up): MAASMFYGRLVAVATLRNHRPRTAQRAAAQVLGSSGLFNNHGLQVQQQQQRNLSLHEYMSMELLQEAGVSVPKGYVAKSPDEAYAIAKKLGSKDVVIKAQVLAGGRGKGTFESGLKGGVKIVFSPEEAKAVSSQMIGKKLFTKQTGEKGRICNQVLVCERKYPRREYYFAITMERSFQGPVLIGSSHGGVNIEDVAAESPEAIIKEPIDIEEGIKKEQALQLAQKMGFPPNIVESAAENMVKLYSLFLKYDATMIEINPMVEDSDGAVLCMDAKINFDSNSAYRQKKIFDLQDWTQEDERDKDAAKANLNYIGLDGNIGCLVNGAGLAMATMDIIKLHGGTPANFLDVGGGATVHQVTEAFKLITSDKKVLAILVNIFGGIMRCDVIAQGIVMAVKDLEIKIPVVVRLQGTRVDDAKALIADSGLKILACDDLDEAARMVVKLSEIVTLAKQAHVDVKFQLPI
Sequence of UniProt Q8NBW4 (Q8NBW4 whole entry, looked up): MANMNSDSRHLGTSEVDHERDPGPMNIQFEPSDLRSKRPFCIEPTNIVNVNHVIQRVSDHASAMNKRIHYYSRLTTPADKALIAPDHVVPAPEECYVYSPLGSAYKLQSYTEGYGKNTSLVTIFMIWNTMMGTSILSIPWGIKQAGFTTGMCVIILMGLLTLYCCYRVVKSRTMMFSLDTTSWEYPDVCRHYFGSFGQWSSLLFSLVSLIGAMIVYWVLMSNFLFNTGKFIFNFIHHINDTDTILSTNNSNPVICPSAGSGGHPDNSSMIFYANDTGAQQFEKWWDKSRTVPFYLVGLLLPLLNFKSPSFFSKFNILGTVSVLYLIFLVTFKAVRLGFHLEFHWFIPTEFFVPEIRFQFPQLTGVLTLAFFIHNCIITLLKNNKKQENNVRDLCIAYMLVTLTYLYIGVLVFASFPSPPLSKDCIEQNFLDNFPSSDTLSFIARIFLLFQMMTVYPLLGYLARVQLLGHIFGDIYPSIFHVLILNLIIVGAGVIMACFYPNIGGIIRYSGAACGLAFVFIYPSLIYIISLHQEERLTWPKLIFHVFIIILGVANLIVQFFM
Sequence of UniProt Q16842 (Q16842 whole entry, looked up): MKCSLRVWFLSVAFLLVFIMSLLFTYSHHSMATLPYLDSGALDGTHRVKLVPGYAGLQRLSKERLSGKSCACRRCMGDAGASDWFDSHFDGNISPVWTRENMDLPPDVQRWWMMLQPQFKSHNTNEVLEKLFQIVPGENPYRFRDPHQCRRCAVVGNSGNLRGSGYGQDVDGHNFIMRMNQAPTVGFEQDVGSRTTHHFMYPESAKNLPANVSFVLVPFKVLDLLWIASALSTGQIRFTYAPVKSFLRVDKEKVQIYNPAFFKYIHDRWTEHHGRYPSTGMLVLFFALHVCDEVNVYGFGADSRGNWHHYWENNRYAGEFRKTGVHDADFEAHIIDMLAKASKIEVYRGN

Target | log2 fold change (saracatinib) | log2 fold change (sotrastaurin) | log2 fold change (alvocidib) | log2 fold change (Tubastatin A) | log2 fold change [1] | log2 fold change (defactinib) | log2 fold change (rucaparib) | log2 fold change [2] | log2 fold change (encorafenib) | log2 fold change [3] | log2 fold change [4] | log2 fold change (filanesib) | log2 fold change (zotarolimus) | log2 fold change (idasanutlin) | log2 fold change (alisertib) | log2 fold change [5] | log2 fold change (gefitinib) | log2 fold change [6] | log2 fold change (lapatinib) | log2 fold change (pictilisib)
THYN1 (UniProt Q9P016) | -0.062 | -0.022 | -0.008 | -0.006 | 0.079 | -0.002 | 0.029 | 0.072 | 0 | -0.029 | -0.01 | -0.009 | 0.015 | -0.011 | -0.065 | 0.035 | 0.028 | -0.007 | -0.039 | -0.032
SREK1 isoform 2 (UniProt Q8WXA9) | -0.034 | -0.106 | 0.005 | 0.061 | -0.422 | -0.371 | 0.083 | 0.013 | 0.059 | -0.007 | 0.26 | -0.1 | 0.053 | 0.086 | -0.096 | -0.072 | 0.066 | 0.06 | 0.108 | -0.001
STARD7 (UniProt Q9NQZ5) | -0.021 | 0.041 | -0.122 | -0.005 | -0.012 | -0.047 | -0.009 | -0.014 | 0.03 | -0.043 | 0.006 | -0.094 | 0.006 | -0.063 | 0.027 | -0.171 | -0.035 | 0.031 | 0.003 | 0.01
SUCLA2 (UniProt Q9P2R7) | -0.013 | 0.03 | 0.011 | 0.024 | 0.011 | -0.037 | -0.029 | -0.048 | 0.021 | -0.008 | -0.004 | -0.096 | 0.01 | -0.074 | 0.104 | 0.093 | 0.022 | 0.018 | -0.05 | 0.109
TAF9 (UniProt Q16594) | 0.076 | 0.021 | 0.142 | -0.023 | -0.1 | 0.016 | -0.019 | -0.065 | -0.048 | 0.103 | 0.066 | 0.109 | -0.018 | 0.056 | -0.109 | 0.024 | 0.01 | 0.019 | -0.028 | -0.017
SMARCE1 (UniProt Q969G3) | -0.036 | -0.204 | -0.033 | 0.018 | -0.032 | 0.579 (active) | -0.016 | 0.023 | 0.166 | -0.199 | 0.035 | 0.058 | 0.052 | 0.013 | -0.21 | -0.07 | 0.066 | 0.206 | 0.038 | -0.062
TBCD (UniProt Q9BTW9) | 0.003 | -0.056 | -0.096 | 0.05 | -0.016 | -0.056 | 0 | -0.031 | 0.018 | -0.007 | -0.017 | -0.063 | 0.049 | -0.091 | -0.078 | -0.006 | 0.022 | 0.023 | -0.024 | 0.04
STARD9 (UniProt Q9P2P6) | 0.051 | -0.316 | -0.337 | 0.122 | -0.344 | 0.144 | -0.005 | 0.103 | 0.048 | -0.03 | -0.037 | -0.028 | 0.098 | -0.035 | 0.096 | 0.058 | -0.132 | -0.185 | 0.154 | 0.008
TFAM (UniProt Q00059) | -0.017 | 0.052 | 0.116 | 0.052 | -0.008 | 0.107 | 0.042 | -0.01 | 0.039 | 0.047 | -0.035 | 0.048 | 0.01 | 0.046 | -0.1 | 0.015 | -0.026 | -0.058 | -0.012 | -0.04
ST3GAL2 (UniProt Q16842) | -0.103 | 0.036 | -0.017 | 0.107 | 0.129 | -0.02 | 0.093 | 0.138 | 0.06 | -0.136 | 0.087 | 0.124 | 0.092 | 0.075 | -0.134 | 0.1 | 0.187 | -0.043 | 0.17 | 0.102
SNW1 (UniProt Q13573) | 0.01 | 0.003 | 0.128 | -0.033 | 0.038 | 0.131 | 0.042 | -0.082 | -0.005 | -0.005 | 0.014 | 0.039 | -0.068 | 0.034 | -0.08 | 0.073 | -0.068 | 0 | 0.011 | -0.035
TLK2 isoform 2 (UniProt Q86UE8) | 0.048 | -0.012 | -0.027 | 0.014 | -0.031 | 0 | -0.051 | -0.003 | -0.006 | 0 | -0.019 | 0.038 | 0.032 | 0.087 | 0.115 | -0.036 | 0.007 | 0.06 | 0.041 | -0.071
SLC38A9 (UniProt Q8NBW4) | 0.053 | -0.184 | -0.024 | -0.05 | 0.025 | -0.038 | -0.048 | -0.073 | -0.001 | 0.001 | 0.033 | 0.064 | -0.012 | -0.004 | 0 | 0.053 | -0.012 | 0.121 | -0.065 | -0.027
SLC9A6 isoform 2 (UniProt Q92581) | 0.06 | 0.048 | -0.016 | -0.027 | 0.001 | -0.027 | -0.015 | -0.07 | 0.008 | 0.053 | -0.077 | -0.051 | -0.062 | -0.011 | -0.013 | 0.062 | -0.017 | 0.071 | 0.003 | 0.129
STARD3NL (UniProt O95772) | 0.103 | -0.004 | -0.01 | -0.05 | 0.013 | -0.007 | -0.164 | -0.052 | 0.068 | -0.046 | -0.005 | -0.082 | -0.054 | -0.19 | -0.056 | 0.095 | 0.048 | 0.075 | -0.048 | 0.024
SNX9 (UniProt Q9Y5X1) | 0.01 | -0.064 | -0.069 | -0.025 | 0.038 | -0.112 | 0.058 | -0.005 | 0.049 | 0 | -0.002 | -0.017 | 0.004 | -0.01 | -0.013 | 0.019 | 0.038 | -0.059 | -0.034 | -0.036
